Source: PubChem BioAssay (Tox21)
Results filed as inconclusive are left out. The source made the active and inactive calls. Unless noted, calls follow the shape of the dose curve; as a rule, active = well fitted curve in the direction sought with a large enough effect in the repeat runs; inconclusive = weak or mixed curves; inactive = no such curve, though single readings can be large; an effect the other way counts as inactive or inconclusive.

Tests used:
[1] = target: Retinoic acid receptor RXR-alpha (Homo sapiens) (UniProt P19793); test: qHTS assay to identify small molecule agonists of the RXR signaling pathway (AID 1159527; calls by dose curve; also: nearly all actives have a fitted effect of over 35% in size)
In short: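 Read-out: beta-lactamase FRET ratio (405 nm excitation, 460 and 530 nm emission) after 2 hr substrate loading at room temperature. Cells were RXR-alpha-UAS-bla HEK 293T treated with compounds for 16 hr in 2% charcoal-stripped FBS medium.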

[2] = qHTS assay to identify small molecule agonists of the RXR signaling pathway - cell viability counter screen (AID 1159529); also: nearly all actives have a fitted effect of over 50% in size
In short: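 HEK 293T RXRa-bla cells, 2% CS-FBS; 5 h settle; cpd 16 h 37 C, 5% CO2; CellTiter-Glo 30 min RT, luminescence. Tetraoctyl ammonium bromide as positive control.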

[3] = qHTS assay to identify small molecule antagonists of the retinoid acid receptor (RAR) signaling pathway - cell viability counter screen (AID 1159551); also: nearly all actives have a fitted effect of over 35% in size
In short: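 Luminescent ATP quantitation (CellTiter-Glo) gave cell viability in C3RL4 cells exposed to test chemicals for 6 h at 37 C alongside 1 uM final retinol.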

[4] = qHTS assay to identify small molecule antagonists of the retinoic acid receptor (RAR) signaling pathway (AID 1159552; also: nearly all actives have a fitted effect of over 50% in size)
In short: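 Cells of the C3RL4 line were seeded, incubated overnight, then dosed with compounds in DMSO followed immediately by retinol (1 uM final). Six hours later luciferase detection reagent went in; signal was measured after 30 min at RT.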

[5] = qHTS assay to identify small molecule agonists of the retinoic acid receptor (RAR) signaling pathway (AID 1159553); conditions: C3RL4 RARE luciferase reporter, agonist, 6 h; activation: at 73.3 µM (top of the series)
In short: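 Luminescence from a RARE-driven luciferase reporter in C3RL4 cells served as the read-out, measured after 30 min with detection reagent at room temperature. Compounds in DMSO were applied for 6 hr at 37 C following overnight seeding.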

[6] = qHTS assay to identify small molecule antagonists of the estrogen related receptor (ERR) signaling pathway from Tox21 library - cell viability counter screen (AID 1224834); also: nearly all actives have a fitted effect of over 30% in size
In short: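 Fluorescence from CellTiter-Fluor gives the viability read-out, taken 30 min after reagent addition. Before that, ERR cells seeded 6 h earlier were incubated with compounds for 17.5 h at 37 C.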

[7] = target: Luciferin 4-monooxygenase (Photinus pyralis) (UniProt P08659); test: qHTS assay to identify small molecule inhibitors of firefly luciferase (AID 1224835); also: nearly all actives have a fitted effect of over 25% in size
In short: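 Quantitative HTS format; KM concentrations of both substrates. Purified P. pyralis FLuc activity quantified from luminescence images.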

[8] = qHTS assay to identify small molecule antagonists of the constitutive androstane receptor (CAR) signaling pathway - cell viability counter screen (AID 1224837); also: nearly all actives have a fitted effect of over 45% in size
In short: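 HepG2-CYP2B6-hCAR cells, 2500/well, 4 hr pre-incubation; compound titration, 15 conc.; CITCO 50 nM final; 23 hr, 37 C/5% CO2; CellTiter-Fluor, fluorescence intensity.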

[9] = qHTS assay to identify small molecule antagonists of the estrogen related receptor signaling pathway with the pleiotropic PPARgamma coactivator (PGC) from Tox21 10K library - cell viability counter screen (AID 1224840; active = well fitted cell-killing curve with a large enough effect in the repeat runs, not every such curve was filed as active; also: nearly all actives have a fitted effect of over 40% in size)
In short: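 PGC/ERR cells, 2,000/well; 6 h pre-incubation 37 C/5% CO2; cpd in DMSO via pin tool; 17.5 h 37 C; CellTiter-Fluor, 30 min; fluorescence.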

[10] = qHTS assay to identify small molecule antagonists of the estrogen related receptor signaling pathway with the pleiotropic PPARgamma coactivator (PGC) from Tox21 10K library (AID 1224841; call rule not given here; also: actives are mostly falling curves and most rising ones were filed inactive; nearly all actives have a fitted effect of over 50% in size)
In short: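 PGC/ERR cell line, 2,000 cells/well; 6 h pre-incubation 37 C/5% CO2; compounds (DMSO) pinned in; 18 h, 37 C; One-Glo, 30 min RT; luminescence.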

[11] = qHTS assay to identify small molecule agonists of the estrogen related receptor signaling pathway with the pleiotropic PPARgamma coactivator (PGC) from Tox21 10K library (AID 1224842); also: nearly all actives have a fitted effect of over 15% in size
In short: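 PGC/ERR reporter cells (NTP line) were seeded 2,000 per well, rested 6 h at 37 C/5% CO2, then pin-dosed with compounds in DMSO for 18 h at 37 C; luciferase read by One-Glo luminescence after 30 min at room temperature.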

[12] = target: Thyrotropin receptor (Homo sapiens) (UniProt P16473); test: qHTS assay to identify small molecule agonists of the thyroid stimulating hormone receptor (TSHR) signaling pathway (AID 1224843; calls by dose curve; also: nearly all actives have a fitted effect of over 45% in size)
In short: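 Cell line HEK293 with TSHR; density 800/well. Exposure 30 min RT. Readout HTRF cAMP (cAMP-d2/anti-cAMP-cryptate), 1 h RT before reading.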

[13] = qHTS assay to identify small molecule agonists of the hypoxia (HIF-1) signaling pathway - cell viability counter screen (AID 1224844; calls by dose curve; also: nearly all actives have a fitted effect of over 50% in size)
In short: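 ME-180 HRE-bla cells, 2,000/well, 0.5% dialyzed FBS; 5 hr settle, 17 hr compound at 37C/5% CO2; CCF4-AM reporter read first, then CellTiter-Glo luminescence after 30 min RT.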

[14] = qHTS assay to identify small molecule agonists of H2AX (AID 1224845; active = well fitted activation curve with a large enough effect in the signal ratio in the repeat runs, not every such curve was filed as active; the % refers to the signal ratio)
In short: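 Wild-type CHO-K1 cells plated overnight, then exposed 3 hr at 37C to compounds at 15 concentrations (0.76% DMSO). Lysed, then HTRF anti-pH2AX(S139)-cryptate/anti-H2AX-d2 detection after 24 hr at room temperature; emissions 665 and 620 nm.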

[15] = qHTS assay to identify small molecule agonists of the hypoxia (HIF-1) signaling pathway (AID 1224846; active = well fitted activation curve with a large enough effect in the signal ratio in the repeat runs, not every such curve was filed as active; the % refers to the signal ratio)
In short: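 Cell line: CellSensor HRE-bla ME-180; 2,000 cells/well; 0.5% dialyzed FBS; 5 h preincubation; DMSO compound pin transfer; 17 h, 37C, 5% CO2; CCF4-AM added; bla FRET signal scored for activation.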

[16] = qHTS assay to identify small molecule agonists of H2AX - cell viability counter screen (AID 1224847; calls by dose curve; also: top concentration of the series differs between compounds; nearly all actives have a fitted effect of over 30% in size)
In short: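 Cells plated first: CHO-K1, 1000 per well in 10% FBS medium, incubated overnight at 37C. Then 15-point compound titration added (final DMSO 0.76%) for 3 hr. Finally CellTiter-Glo added and luminescence read.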

[17] = qHTS assay to identify small molecule antagonists of the estrogen related receptor (ERR) signaling pathway from Tox21 library (AID 1224848); also: nearly all actives have a fitted effect of over 50% in size
In short: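 Screening used an ERR reporter line supplied by NTP, exposed for 18 h at 37 C to library compounds delivered in DMSO. Signal was luciferase luminescence developed with ONE-Glo at room temperature for 30 min.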

[18] = qHTS assay to identify small molecule agonists of the constitutive androstane receptor (CAR) signaling pathway - cell viability counter screen (AID 1224836); also: nearly all actives have a fitted effect of over 45% in size
In short: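 HepG2-CYP2B6-hCAR, 2500 cells/well, 4 h pre-incubation; cpd 15 conc + PK11195 0.75 uM final; 23 h, 37 C/5% CO2; CellTiter-Fluor, fluorescence.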

[19] = target: Nuclear receptor subfamily 1 group I member 3 (Homo sapiens) (UniProt Q14994); test: qHTS assay to identify small molecule antagonists of the constitutive androstane receptor (CAR) signaling pathway (AID 1224838);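 also: HepG2 cells stably expressing hCAR with CYP2B6 luciferase reporter stimulated by CITCO; nearly all actives have a fitted effect of over 40% in size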
In short: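 HepG2-CYP2B6-hCAR cells; 4 h pre-incubation; cpd (15 conc) + CITCO 50 nM final; 24 h, 37 C/5% CO2; ONE-Glo, luminescence.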

[20] = target: Nuclear receptor subfamily 1 group I member 3 (Homo sapiens) (UniProt Q14994); test: qHTS assay to identify small molecule agonists of the constitutive androstane receptor (CAR) signaling pathway (AID 1224839);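 also: HepG2 cells stably carrying human CAR and a CYP2B6 luciferase reporter; nearly all actives have a fitted effect of over 15% in size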
In short: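 HepG2-CYP2B6-hCAR cells, 2500/well, 4 h pre-incubation; compounds 15 conc.; PK11195 0.75 uM final; 24 h, 37 C/5% CO2; ONE-Glo luciferase read.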
% is scaled to controls: 0 for no effect and ±100 for the full control effect.

Chain of Nuclear receptor subfamily 1 group I member 3 (Homo sapiens) (Q14994 whole entry, looked up): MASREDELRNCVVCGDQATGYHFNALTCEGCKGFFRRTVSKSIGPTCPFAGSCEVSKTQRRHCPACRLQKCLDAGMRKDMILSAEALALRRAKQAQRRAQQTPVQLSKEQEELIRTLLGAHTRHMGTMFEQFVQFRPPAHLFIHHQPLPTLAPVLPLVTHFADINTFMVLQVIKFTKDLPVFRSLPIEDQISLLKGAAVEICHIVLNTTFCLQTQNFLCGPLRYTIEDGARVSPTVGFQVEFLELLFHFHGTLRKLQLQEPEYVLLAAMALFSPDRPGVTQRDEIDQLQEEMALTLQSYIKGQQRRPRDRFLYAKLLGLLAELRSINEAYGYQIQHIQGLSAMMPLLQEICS
Chain of Thyrotropin receptor (Homo sapiens) (P16473 whole entry, looked up): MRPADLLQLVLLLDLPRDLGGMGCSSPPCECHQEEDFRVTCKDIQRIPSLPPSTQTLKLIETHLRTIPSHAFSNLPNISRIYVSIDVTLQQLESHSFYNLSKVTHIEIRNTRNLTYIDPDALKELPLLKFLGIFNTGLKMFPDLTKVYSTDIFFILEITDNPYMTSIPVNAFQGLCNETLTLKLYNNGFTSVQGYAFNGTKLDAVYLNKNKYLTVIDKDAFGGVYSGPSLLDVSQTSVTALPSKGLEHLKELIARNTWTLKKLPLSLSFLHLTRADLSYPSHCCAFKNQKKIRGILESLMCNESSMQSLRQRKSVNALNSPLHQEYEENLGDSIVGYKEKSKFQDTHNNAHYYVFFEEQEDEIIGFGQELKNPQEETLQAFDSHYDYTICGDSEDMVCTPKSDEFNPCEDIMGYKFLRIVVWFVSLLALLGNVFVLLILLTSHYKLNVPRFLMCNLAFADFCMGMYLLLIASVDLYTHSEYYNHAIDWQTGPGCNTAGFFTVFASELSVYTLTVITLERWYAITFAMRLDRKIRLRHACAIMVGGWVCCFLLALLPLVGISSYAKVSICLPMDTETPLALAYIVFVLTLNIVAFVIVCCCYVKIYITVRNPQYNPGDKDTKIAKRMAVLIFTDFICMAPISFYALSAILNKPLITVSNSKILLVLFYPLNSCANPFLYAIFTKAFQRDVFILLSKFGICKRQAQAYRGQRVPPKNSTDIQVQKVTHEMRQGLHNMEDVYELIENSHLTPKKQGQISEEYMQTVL
Chain of Retinoic acid receptor RXR-alpha (Homo sapiens) (P19793 whole entry, looked up): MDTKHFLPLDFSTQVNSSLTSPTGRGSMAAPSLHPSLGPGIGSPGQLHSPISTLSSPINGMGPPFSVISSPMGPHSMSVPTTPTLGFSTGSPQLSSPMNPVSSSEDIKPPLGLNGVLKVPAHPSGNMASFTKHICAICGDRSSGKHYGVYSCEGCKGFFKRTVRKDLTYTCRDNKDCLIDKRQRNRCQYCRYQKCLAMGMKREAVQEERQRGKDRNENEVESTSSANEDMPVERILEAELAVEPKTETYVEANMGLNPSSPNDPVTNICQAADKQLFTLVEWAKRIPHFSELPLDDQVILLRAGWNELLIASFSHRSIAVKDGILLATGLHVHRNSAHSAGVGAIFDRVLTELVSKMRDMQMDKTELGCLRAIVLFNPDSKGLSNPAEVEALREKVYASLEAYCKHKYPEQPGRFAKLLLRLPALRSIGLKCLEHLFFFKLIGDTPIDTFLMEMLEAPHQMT
Chain of Luciferin 4-monooxygenase (Photinus pyralis) (P08659 whole entry, looked up): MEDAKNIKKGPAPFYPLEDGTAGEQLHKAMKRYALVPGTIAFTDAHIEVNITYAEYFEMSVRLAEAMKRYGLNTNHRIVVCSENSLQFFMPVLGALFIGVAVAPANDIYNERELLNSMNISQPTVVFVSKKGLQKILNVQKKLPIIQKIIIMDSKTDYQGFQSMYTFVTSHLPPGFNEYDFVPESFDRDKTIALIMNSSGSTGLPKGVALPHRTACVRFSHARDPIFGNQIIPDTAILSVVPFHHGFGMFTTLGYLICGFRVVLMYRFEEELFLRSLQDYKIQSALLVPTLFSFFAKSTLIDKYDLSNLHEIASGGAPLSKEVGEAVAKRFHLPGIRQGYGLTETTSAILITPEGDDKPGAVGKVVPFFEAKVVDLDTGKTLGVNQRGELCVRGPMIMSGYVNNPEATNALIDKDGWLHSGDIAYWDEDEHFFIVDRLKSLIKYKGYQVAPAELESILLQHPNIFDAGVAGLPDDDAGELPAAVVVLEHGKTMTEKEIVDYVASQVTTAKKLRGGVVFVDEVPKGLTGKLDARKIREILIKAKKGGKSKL

c1ccccc1
inactive: Potency [1] | outcome [2] | outcome [3] | Potency [4] | Potency [5] | Potency [6] | Potency [7] | Potency [8] | outcome [9] | Potency [10] | outcome [11] | outcome [12] | outcome [13] | outcome [14] | outcome [15] | Potency [16] | Potency [17]

CO[Si](CCCS)(OC)OC
inactive: Potency [1] | outcome [2] | outcome [3] | Potency [4] | Potency [5] | Potency [6] | outcome [18] | Potency [8] | outcome [9] | outcome [12] | outcome [13] | outcome [14] | outcome [15] | Potency [16]

O=CO
inactive: activation [1] 1.02% [at 6.98 µM] | activity change, negative = cytotoxicity [2] 0.323% [at 6.97 µM] | activity change, negative = cytotoxicity [3] 2.98% [at 8.39 µM] | activity, negative = inhibition [4] -7.08% [at 8.39 µM] | activation [5] -3.33% [at 8.36 µM] | viability change, negative = cytotoxic [6] -0.634% [at 8.39 µM] | viability change, negative = cytotoxic [18] 2.87% [at 8.39 µM] | activity change, negative = cytotoxicity [8] -0.437% [at 8.39 µM] | activity, negative = inhibition [19] -2.01% [at 8.39 µM] | activation [20] -3.71% [at 8.39 µM] | viability change, negative = cytotoxic [9] -0.178% [at 8.39 µM] | activity, negative = inhibition [10] 4.47% [at 8.39 µM] | activation [11] -0.64% [at 8.39 µM] | activity change, negative = cytotoxicity [13] -0.151% [at 6.97 µM] | activation (H2AX phosphorylation) [14] 0.0105% [at 14 µM] | activation [15] -0.756% [at 7.01 µM] | activity change, negative = cytotoxicity [16] 0.103% [at 14 µM] | activity, negative = inhibition [17] -2.33% [at 8.39 µM]

CCCCC(C)C(=O)O (configuration not stated)
inactive: Potency [1] | outcome [2] | outcome [3] | Potency [4] | Potency [5] | Potency [6] | Potency [7] | Potency [8] | outcome [9] | Potency [10] | outcome [11] | outcome [12] | outcome [13] | outcome [14] | outcome [15] | Potency [16] | Potency [17]

O=C1c2ccccc2-c2ccccc21
inactive: Potency [1] | outcome [2] | outcome [3] | Potency [4] | Potency [5] | Potency [6] | outcome [18] | Potency [8] | Potency [19] | Potency [20] | outcome [9] | Potency [10] | outcome [11] | outcome [12] | outcome [13] | outcome [14] | outcome [15] | Potency [16] | Potency [17]

CC(C)C(=O)Nc1cccc(C(F)(F)F)c1
inactive: Potency [1] | outcome [2] | outcome [3] | Potency [4] | Potency [5] | Potency [6] | outcome [18] | Potency [8] | Potency [19] | Potency [20] | outcome [9] | Potency [10] | outcome [11] | outcome [14] | outcome [15] | Potency [16] | Potency [17]
